The panel holds about 83,000 compounds, 20% with a hit somewhere; the sample as a whole holds those more often.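 Cell lines were cultured in 96-well plates, exposed to a single compound concentration, and assessed for percent growth 48 hours later.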 The source made the active and inactive calls. How the source made its calls: active means growth percent below 10; inactive means the rest.
These compounds were tested on MDA-MB-468 breast (assay: NCI-60 one-dose screen, 48 h (100 = growth as untreated, 0 = no growth, -100 = all killed)). Conditions: 10 µM unless noted.

Row | SMILES | growth
1 | CCCCCCCCCCCCCCCCCCNC(=O)[C@H]1CSC(c2ccc(OC)c(F)c2)N1 (stereo not given in full) | 76.9% (inactive)
2 | CN1CCC2(CC1)NC(=O)c1c(c3ccc(Cl)c(Cl)c3n1C)C2C#N (stereo not given) | 9.36% (active)
3 | NS(=O)(=O)c1cccc(NC(=O)C(=O)C2C(=O)Nc3ccccc32)c1 (stereo not given) | 101% (inactive)
4 | COc1cc(/C(C)=C(\c2ccc(Cl)cc2)c2ccc(OCCN3CCCC3)cc2)ccc1F | 57.3% (inactive)
5 | O=C(Nc1ccc(Cl)cc1)c1cc2c(cc1O)[nH]c1ccccc12 | -17.6% (active)
6 | COc1ccccc1-n1c(-c2cc(O)ccc2C)cn2c3c(=O)[nH]c(=O)n(C)c3nc12 | 92.3% (inactive)
7 | Cc1cc(C(=O)CCCC(=O)c2cc(C)c(O)c(C)c2)cc(C)c1O | -3.17% (active)
8 | FC(F)(F)c1ccc2c(c1)Sc1ccccc1N2 | 102% (inactive)
9 | Cc1ccc(NC(=O)C2CCC(CN3CCN(C)CC3)CC2)cc1Nc1nccc(-c2cccnc2)n1 (stereo not given) | 94.8% (inactive)
10 | CC[C@@H](C(=O)[C@@H](C)[C@@H](O)[C@H](C)[C@@H]1O[C@@H]([C@@H](CC)C(=O)ONC(=O)c2ccccc2O)CC[C@@H]1C)C1O[C@]2(C=CC(=O)[C@]3(CC[C@@](C)([C@H]4CC[C@](O)(CC)[C@H](C)O4)O3)O2)[C@H](C)C[C@@H]1C (stereo not given in full) | 16.4% (inactive)
11 | Clc1ccc(Nc2nc(Nc3ccccc3)nc(Nc3ccc(-c4cc(-c5ccc(Cl)cc5)on4)cc3)n2)cc1 | 93.4% (inactive)
12 | OC(c1cc2c(Cl)cc(Cl)cc2c2cc(C(F)(F)F)ccc12)C1CCCCN1 (stereo not given) | -89.1% (active)
13 | COc1ccc2nc3c(cc2c1)C(=O)CC(C(F)(F)F)C3 (stereo not given) | 35.6% (inactive)
14 | Cc1cc(NS(=O)(=O)c2ccc(-c3cnc(C4CC4)o3)cc2)ccc1Cl | -6.6% (active)
15 | O=C(O)c1ccc2c(c1Cl)C(=O)c1ccccc1C2=O | 88.9% (inactive)
16 | Cc1cc(C)c(NC(=O)c2sc3nc4c(cc3c2N)CCCCCC4)c(C)c1 | 40.1% (inactive)
17 | COC(=O)c1cccnc1 | 97.7% (inactive)
18 | CCOc1ccc(C(=O)NCC(C)C)cc1 | 105% (inactive)
19 | COc1ccc(/C=C/C(=O)c2ccc(Nc3ncnc4ccccc34)cc2)cc1OC | 60.7% (inactive)
20 | CC(=O)OCC1OC(OC2C(COC(C)=O)OC(OCCC[S-])C(OC(C)=O)C2OC(C)=O)C(OC(C)=O)C(OC(C)=O)C1OC(C)=O.[Au+].c1ccc(CN2[CH-]N(Cc3ccccc3)C(c3ccccc3)=C2c2ccccc2)cc1 (stereo not given) | 10.2% (inactive)

Row | SMILES | growth
21 | CC1(COc2ccc3c(c2)ncn3-c2ccc3cccc(N4CCC(N)CC4)c3n2)COC1 | -20.6% (active)
22 | NC(=O)[C@@H]1CC2CCC1C2 (stereo not given in full) | 99.4% (inactive)
23 | COc1cc2cc(Oc3cccc(NC(=O)Nc4cc(C(F)(F)F)cc(C(F)(F)F)c4)c3)c(C)nc2cc1OC | -8.12% (active)
24 | O=c1[nH]c2ccc(Br)cc2c2c1C(c1ccc(Cl)cc1)c1c(ncn3nc(-c4ccco4)nc13)O2 (stereo not given) | 85.9% (inactive)
25 | Nc1nc(N)c2cc(Sc3cccc(C(F)(F)F)c3)ccc2n1 | -4.8% (active)
26 | COc1nc(N(C)O)nc(N(C)O)n1 | 29.4% (inactive)
27 | COc1ccc(/C=N\Nc2nc(SCC(C)C)nc(-c3ccc(OC)cc3)c2C#N)cc1 | 71.8% (inactive)
28 | ClC(Cl)c1nc(-c2ccccc2)nc2cc(-c3ccccc3)nn12 | 33.8% (inactive)
29 | O=C(NNc1nc2cc(F)c(F)cc2n2cccc12)c1cnccn1 | 17.5% (inactive)
30 | COc1ccc(C(=O)/C=C/c2ccc(Cl)cc2)cc1S(N)(=O)=O | 57.3% (inactive)
31 | CCCCCCNC(=O)Oc1ccc(/C(=C(/C)Cc2ccc(OC)cc2)c2ccc(OCCCN(C)C)cc2)cc1 | -17.3% (active)
32 | COC(=O)[C@]12CC[C@@H](C)[C@H](C)[C@@H]1C1=CC[C@@H]3[C@@]4(C)C=C(O)C(=O)[C@@]5(C)COC(=C54)C[C@@]3(C)[C@]1(C)CC2 | -57.7% (active)
33 | CC(C)CC(=O)Nc1n[nH]c2c1CN(C(=O)C1CCN(C)CC1)C2(C)C | -44.3% (active)
34 | O=C(C[n+]1cccc2ccccc21)c1ccc(O)c(O)c1 | 16.1% (inactive)
35 | C=C(C)[C@@H]1C[C@H](O)Cc2cc(Cl)cc(Cl)c2N1 | 97.5% (inactive)
36 | CC(=O)Oc1cccc(OC(C)=O)c1OC(C)=O | 97.6% (inactive)
37 | CCN1C(=O)N(c2ccccc2)C2Nn3c(s/c(=C4\C(=O)N(C(C)C)c5ccccc54)c3=O)=NC21 (stereo not given) | 108% (inactive)
38 | Brc1ccc(Br)nn1 | -85.5% (active)
39 | COc1c2occc2c(OC)c2c(=O)c(-c3cc(-c4ccc(F)cc4)c(C#N)c(N)n3)c(C)oc12 | 26.4% (inactive)
40 | O=C(O)c1cc([N+](=O)[O-])ccc1Br | 96.5% (inactive)
